According to PubChem BioAssay (NCI):
Values joined by “and” are separate entries in the source; they are usually repeats but may differ in a detail not shown here. Equal values may be shown once. This is part of a sample that, as a whole, favours compounds with a hit. Of some 83,000 tested, about 20% had one in any assay.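 Interpretation: 100, growth as untreated; towards 0, rising growth inhibition; 0, no net growth; 0 to -100, cell death. Compounds scoring below 10 were considered active.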 Active and inactive are the calls of the source.

What follows are molecules tested on MOLT-4 leukemia (assay: NCI-60 one-dose screen, 48 h (100 = growth as untreated, 0 = no growth, -100 = all killed)). Details: 10 µM unless noted.

| Compound | growth |
| --- | --- |
| CCc1cccc2c3c(sc12)C(c1ccc(F)cc1)C(C#N)=C(/N=C/c1ccc(Cl)cc1)O3 (stereo not given) | 25.4% (inactive) |
| Cc1ccc2c(n1)C(=O)C(Cl)=C(Nc1ccc(C(=O)OC(C)(C)C)cc1)C2=O | -6.96% [9.25 µM] (active) |
| Clc1ccc2[nH]cc(-c3cncn3CCc3ccc4c(c3)OCO4)c2c1 | 60.4% (inactive) |
| CCCCCCCCCC(=O)NC(C)(C)C(=O)N1CCC[C@H]1C(=O)N[C@@H](CC(C)C)C(=O)N[C@@](C)(CC)C(=O)N[C@@H](CCC(N)=O)C(=O)N[C@H](CCC(N)=O)C(=O)NC(C)(C)C(=O)NC(C)(C)C(=O)N[C@@H](CCC(N)=O)C(=O)N[C@H](CC(C)C)C(=O)N[C@H](CO)CC(C)C | -81.5% (active) and -26.1% (active) |
| C=C1CCc2nc(SCC(=O)O)ccc2N1 | 97.5% (inactive) |
| CC[C@]12C=CCN3CC[C@@]4(c5ccc(OC)cc5N(C)[C@H]4[C@@](O)(C(=O)OC)[C@@H]1OC(=O)CCN1CCc4ccccc4C1)[C@@H]32 | 80.5% (inactive) |
| CCOC(=O)c1cccnc1Nc1ccc(NC(=O)Nc2ccc(Cl)c(C(F)(F)F)c2)cc1 | 24.9% (inactive) |
| Cc1ccc(S(=O)(=O)NCCCNc2nccc(-c3[nH]c(-c4ccccc4)nc3-c3ccc(F)c(O)c3)n2)cc1 | 39.2% (inactive) |
| O=C(CSc1nnc(-c2ccc(Cl)cc2)n1-c1ccccc1)Nc1ccc(Cl)cc1 | 84.6% (inactive) |
| Cc1ccc2c(n1)C(=O)C(Cl)=C(Nc1ccc(C(F)(F)F)cc1)C2=O | 8.71% (active) |
